In the assay the test system is LEGO organoid PTN (PTEN-/-; TP53-/-; NF1-/-). As to the kind of experiment: bioluminescence (viable cell) signal fold change after vs before treatment, normalised to DMSO (ratio); higher = more tumour cell growth / less inhibition. Particulars: 10 µM; treatment time 6 days. How it is done: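 Luc2-labelled iPSC-derived glioblastoma-like organoids (LEGOs, genotypes PT = PTEN-/-;TP53-/-, PTCC = plus CDKN2A/B-/-, PTN = plus NF1-/-) were treated with 10 uM drug for 6 days (applied every other day) at 37 C. Bioluminescence imaging was done before treatment and 2 days after the last dose. BLI signals were normalised to the DMSO control on the same day and then to the pre-treatment signal (N=3).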
With `Cc1cnc(NC(=O)C2=C(O)c3ccccc3S(=O)(=O)N2C)s1` [Meloxicam], the bioluminescence came to 3.3. With `Cc1ccnc2c1NC(=O)c1cccnc1N2C1CC1` [Nevirapine] the figure was 1.73; with `CN[C@H](CC(C)C)C(=O)N[C@H]1C(=O)N[C@@H](CC(N)=O)C(=O)N[C@H]2C(=O)N[C@H]3C(=O)N[C@H](C(=O)N[C@H](C(=O)O)c4cc(O)cc(O)c4-c4cc3ccc4O)[C@H](O)c3ccc(c(Cl)c3)Oc3cc2cc(c3O[C@@H]2O[C@H](CO)[C@@H](O)[C@H](O)[C@H]2O[C@H]2C[C@](C)(N)[C@H](O)[C@H](C)O2)Oc2ccc(cc2Cl)[C@H]1O` [Vancomycin], 0.868; with `Cl.NC12CC3CC(CC(C3)C1)C2` [Amantadine hydrochloride], 3.32.

For `COC(c1ccccc1)(c1ccccc1)[C@H](Oc1nc(C)cc(C)n1)C(=O)O` [Ambrisentan], the bioluminescence worked out at 1.08. With `CN(C)CCCN1c2ccccc2CCc2ccccc21.Cl` [Imipramine hydrochloride] the figure was 0.961. With `COc1ccc2c(c1)c(CC(=O)O)c(C)n2C(=O)c1ccc(Cl)cc1` [Indometacin] the figure was 1.76.

(Values after the supplement of paper PMC10811239.)
